Experimental findings from PubChem BioAssay (NCI) are described below.

Compounds without any hit were thinned out: in the full panel of roughly 79,000, 15% have a hit. The source made the active and inactive calls. Cut-off read from the data, not from the text of the source: active = growth inhibition above about 70%; inactive = the rest.

A short description of the first experiment: NCI Yeast Anticancer Drug Screen. Data for the rad14 strain (AID 159).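 Note: 0% = growth of vehicle-treated control cultures.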 The conditions noted are these: S. cerevisiae rad14 strain growth inhibition; at 11.0 µM; active compounds read high. The gist of the method: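 A mutant yeast strain defective in DNA damage repair is treated with compound; inhibition of its growth is scored against untreated, vehicle-exposed cultures.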
For the compound `C/C(=N\O)C1CC2C=C(C#N)C1N(Cc1ccccc1)C2` (centres undefined), the growth inhibition was 2% (inactive).

With `O=[N+]([O-])C(=C(Sc1ccccc1)Sc1ccccc1)C(Cl)=C(Cl)Cl`, the growth inhibition is 19% (inactive).

With `CCCCCCCCCC/C=C\C(=O)O`, the growth inhibition is -1% (inactive).

In the case of `COc1ccc(N=C2C(=O)Nc3ccc(Br)cc32)cc1`, the growth inhibition is -26% (inactive).

On to `COc1ccccc1C(=O)OCC1CCCN2CCCCC12` (centres undefined), for which the growth inhibition was 77% (active).

On to `CC(C)(Br)C(=O)/C=C/c1ccc(Cl)c(Cl)c1`, for which the growth inhibition is 1% (inactive).

`Nc1ccccc1CC(O)C(=O)O` (centres undefined): the growth inhibition is 24% (inactive).

Consider `CC(=O)N/N=C/C(C)(C)C(C)(C)/C=N/NC(C)=O`, for which the growth inhibition is 7% (inactive).

Take `CN(C)c1nc2sc3c(c2c(=O)o1)CCCC3`: the growth inhibition was 3% (inactive).

`CC(C)OC(=O)Oc1ccccc1OC(=O)OC(C)C`: the growth inhibition is -3% (inactive).

Regarding `Cc1ccc(N)c(S)c1`, the growth inhibition was -22% (inactive).

With `O=C(O)c1ccccc1NC(=S)c1ccccc1`, the growth inhibition is -4% (inactive).

For the compound `COC(=O)c1ccc(NCC2=CC(=O)C=CC2=O)cc1O`, the growth inhibition is 98% (active).

With `NC(N)=N/N=C\c1c2ccccc2cc2ccccc12`, the growth inhibition was -45% (inactive).

Regarding `COC(=O)CSSCc1ccc([N+](=O)[O-])cc1`, the growth inhibition is 20% (inactive).

Take `CCS(=O)(=O)c1ccc(/C=C/C=N/NC(=S)NCC(C)C)cc1`: the growth inhibition was 0% (inactive).

Take `N#CC(C(=O)Nc1ccccc1)C1=C(Cl)C(=O)c2ccccc2C1=O` (centres undefined): the growth inhibition is 98% (active).

As for `C[C@H](CCC(=O)NN)[C@H]1CC[C@H]2[C@@H]3CC[C@@H]4C[C@H](O)CC[C@]4(C)[C@H]3CC[C@]12C`, the growth inhibition was 0% (inactive).

Regarding `CC[n+]1ccc2c(C)c3[nH]c4ccc(O)cc4c3c(C)c2c1`, the growth inhibition was -23% (inactive).

The experiment is the same for the next values; noted with them: S. cerevisiae rad14 strain growth inhibition; at 33.0 µM; active compounds read high.
With `CCCc1cc(C(=O)OCC)cc(CCC)c1O`, the growth inhibition is -8% (inactive).

Regarding `CC(C)[N+]([O-])(CCCNc1c2ccccc2nc2cccc([N+](=O)[O-])c12)C(C)C`, the growth inhibition is 99% (active).

Consider `COc1cc2c3c(cccc3c1)C(=O)N(CCN(C)C)C2=O`, for which the growth inhibition was -3% (inactive).

On to `NC(=O)NN=C(CS)CS`, for which the growth inhibition was 30% (inactive).

For `Cc1ccc(NC(=O)/C(Cl)=C(\Cl)C(=O)O)cc1C`, the growth inhibition was 99% (active).

With `CCN(CC)CC[n+]1ccc2c(C)c3[nH]c4ccc(O)cc4c3c(C)c2c1`, the growth inhibition was 3% (inactive).

Turning to `CC(CC(C)(C)[N+](C)(C)C)[N+](C)(C)C` (centres undefined), the growth inhibition was 3% (inactive).

Take `COc1ccc(OC)c2cc3ccccc3cc12`: the growth inhibition was 4% (inactive).

On to `Nc1ncncc1C(C1=C(O)COC1=O)C1=C(O)COC1=O`, for which the growth inhibition was -5% (inactive).

With `CSC1=NNC(SC)=NN1`, the growth inhibition is 87% (active).

As to `Cc1c(Cl)ccc2c1S(=O)(=O)c1cccc(Cl)c1-2`, the growth inhibition is 5% (inactive).

With `[O-][n+]1c2ccc(O)cc2nc2ccc(Cl)cc21`, the growth inhibition is 58% (inactive).

Regarding `COc1ccc2ccc3ccccc3c2c1C=O`, the growth inhibition was 14% (inactive).

Turning to `Nc1ccc2c(c1)C(=O)c1cccc(N)c1C2=O`, the growth inhibition is 57% (inactive).

Regarding `O=C(c1ccc(Cl)cc1Cl)C(Cl)Cl`, the growth inhibition is 53% (inactive).

For `COc1cc(C(=O)/C=C/c2ccccc2O)ccc1O`, the growth inhibition was 98% (active).

Turning to `O=Cc1cccc2ccc3ccccc3c12`, the growth inhibition is 71% (active).

Regarding `O=C(Nc1ccc(Cl)cc1)OCC#CCCl`, the growth inhibition is -4% (inactive).

Take `Cn1ccnc1Oc1ccc(Cl)cc1`: the growth inhibition was 46% (inactive).

In the case of `c1ccc2c(c1)C(=NCCCN1CCCCCC1)c1cccn1-2`, the growth inhibition is 4% (inactive).

On to `C/C(=N\O)C1CC2C=C(C#N)C1N(Cc1ccccc1)C2` (centres undefined), for which the growth inhibition was 1% (inactive).

With `O=[N+]([O-])C(=C(Sc1ccccc1)Sc1ccccc1)C(Cl)=C(Cl)Cl`, the growth inhibition was 27% (inactive).

Consider `CCCCCCCCCC/C=C\C(=O)O`, for which the growth inhibition was 38% (inactive).

Regarding `COc1ccc(N=C2C(=O)Nc3ccc(Br)cc32)cc1`, the growth inhibition is -28% (inactive).

Consider `COc1ccccc1C(=O)OCC1CCCN2CCCCC12` (centres undefined), for which the growth inhibition is 98% (active).

In the case of `CC(C)(Br)C(=O)/C=C/c1ccc(Cl)c(Cl)c1`, the growth inhibition was 2% (inactive).

Turning to `Nc1ccccc1CC(O)C(=O)O` (centres undefined), the growth inhibition is 91% (active).

Turning to `CC(=O)N/N=C/C(C)(C)C(C)(C)/C=N/NC(C)=O`, the growth inhibition is 39% (inactive).

For the compound `CN(C)c1nc2sc3c(c2c(=O)o1)CCCC3`, the growth inhibition is 27% (inactive).

For the compound `CC(C)OC(=O)Oc1ccccc1OC(=O)OC(C)C`, the growth inhibition was 0% (inactive).

Turning to `Cc1ccc(N)c(S)c1`, the growth inhibition was 55% (inactive).

Consider `O=C(O)c1ccccc1NC(=S)c1ccccc1`, for which the growth inhibition was 17% (inactive).

For the compound `COC(=O)c1ccc(NCC2=CC(=O)C=CC2=O)cc1O`, the growth inhibition was 98% (active).

`NC(N)=N/N=C\c1c2ccccc2cc2ccccc12`: the growth inhibition was 9% (inactive).

In the case of `COC(=O)CSSCc1ccc([N+](=O)[O-])cc1`, the growth inhibition was 48% (inactive).
